# Experimental data: ChEMBL document CHEMBL2218924, “A broad activity screen in support of a chemogenomic map for kinase signalling research and drug discovery” (Biochem J, 2013)
# What was measured:
# [1] = target: Focal adhesion kinase 1 (Homo sapiens) (UniProt Q05397); details: at 10 µM
# [2] = target: Fibroblast growth factor receptor 1 (Homo sapiens) (UniProt P11362); details: at 1 µM
# [3] = target: Fibroblast growth factor receptor 1 (Homo sapiens) (UniProt P11362); details: at 10 µM
# [4] = target: Fibroblast growth factor receptor 2 (Homo sapiens) (UniProt P21802); details: at 1 µM
# [5] = target: Fibroblast growth factor receptor 2 (Homo sapiens) (UniProt P21802); details: at 10 µM
# [6] = target: Fibroblast growth factor receptor 3 (Homo sapiens) (UniProt P22607); details: at 1 µM
# [7] = target: Fibroblast growth factor receptor 3 (Homo sapiens) (UniProt P22607); details: at 10 µM
# [8] = target: Fibroblast growth factor receptor 4 (Homo sapiens) (UniProt P22455); details: at 1 µM
# Sequence of Fibroblast growth factor receptor 4 (Homo sapiens) (P22455 22-802 limits assumed): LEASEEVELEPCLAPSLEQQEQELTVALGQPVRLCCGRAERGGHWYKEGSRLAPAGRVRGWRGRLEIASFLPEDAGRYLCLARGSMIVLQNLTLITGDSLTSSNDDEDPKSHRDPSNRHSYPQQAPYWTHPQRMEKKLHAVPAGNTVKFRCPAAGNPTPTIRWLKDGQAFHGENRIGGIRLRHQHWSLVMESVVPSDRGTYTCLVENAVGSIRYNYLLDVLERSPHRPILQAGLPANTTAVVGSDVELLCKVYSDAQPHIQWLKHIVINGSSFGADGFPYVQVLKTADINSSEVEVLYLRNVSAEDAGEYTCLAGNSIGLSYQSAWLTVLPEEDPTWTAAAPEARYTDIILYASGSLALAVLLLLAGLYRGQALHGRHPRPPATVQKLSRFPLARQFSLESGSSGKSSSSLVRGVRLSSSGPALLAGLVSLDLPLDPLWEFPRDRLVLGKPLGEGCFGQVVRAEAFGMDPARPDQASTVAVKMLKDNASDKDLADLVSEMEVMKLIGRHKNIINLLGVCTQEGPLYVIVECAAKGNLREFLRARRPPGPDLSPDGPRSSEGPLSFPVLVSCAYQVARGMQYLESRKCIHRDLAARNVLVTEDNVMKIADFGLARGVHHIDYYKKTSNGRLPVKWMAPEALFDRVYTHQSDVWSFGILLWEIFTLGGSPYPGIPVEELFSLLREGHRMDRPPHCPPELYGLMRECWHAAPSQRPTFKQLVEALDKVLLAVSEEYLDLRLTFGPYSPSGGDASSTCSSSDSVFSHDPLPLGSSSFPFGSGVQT
# [9] = target: Fibroblast growth factor receptor 4 (Homo sapiens) (UniProt P22455); details: at 10 µM
# [10] = target: Tyrosine-protein kinase Fer (Homo sapiens) (UniProt P16591); details: at 1 µM
# [11] = target: Tyrosine-protein kinase Fer (Homo sapiens) (UniProt P16591); details: at 10 µM
# [12] = target: Tyrosine-protein kinase Fes/Fps (Homo sapiens) (UniProt P07332); details: at 1 µM
# [13] = target: Tyrosine-protein kinase Fes/Fps (Homo sapiens) (UniProt P07332); details: at 10 µM
# [14] = target: Tyrosine-protein kinase Fgr (Homo sapiens) (UniProt P09769); details: at 1 µM
# Sequence of Tyrosine-protein kinase Fgr (Homo sapiens) (P09769 2-529 limits assumed): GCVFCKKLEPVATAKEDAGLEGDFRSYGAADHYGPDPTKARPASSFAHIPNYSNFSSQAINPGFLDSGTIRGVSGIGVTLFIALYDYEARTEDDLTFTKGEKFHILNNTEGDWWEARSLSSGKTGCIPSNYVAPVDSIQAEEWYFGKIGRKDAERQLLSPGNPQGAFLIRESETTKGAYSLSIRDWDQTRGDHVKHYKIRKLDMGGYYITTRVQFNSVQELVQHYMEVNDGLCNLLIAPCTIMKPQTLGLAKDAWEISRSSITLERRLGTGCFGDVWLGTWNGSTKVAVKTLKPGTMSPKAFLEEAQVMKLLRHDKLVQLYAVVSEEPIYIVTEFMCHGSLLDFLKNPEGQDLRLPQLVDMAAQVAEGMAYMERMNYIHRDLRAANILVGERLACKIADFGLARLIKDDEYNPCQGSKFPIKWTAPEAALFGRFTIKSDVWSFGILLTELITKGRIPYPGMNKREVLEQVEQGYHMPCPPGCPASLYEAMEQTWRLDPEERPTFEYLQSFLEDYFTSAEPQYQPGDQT
# [15] = target: Tyrosine-protein kinase Fgr (Homo sapiens) (UniProt P09769); details: at 10 µM
# [16] = target: Vascular endothelial growth factor receptor 1 (Homo sapiens) (UniProt P17948); details: at 1 µM
# Sequence of Vascular endothelial growth factor receptor 1 (Homo sapiens) (P17948 whole entry): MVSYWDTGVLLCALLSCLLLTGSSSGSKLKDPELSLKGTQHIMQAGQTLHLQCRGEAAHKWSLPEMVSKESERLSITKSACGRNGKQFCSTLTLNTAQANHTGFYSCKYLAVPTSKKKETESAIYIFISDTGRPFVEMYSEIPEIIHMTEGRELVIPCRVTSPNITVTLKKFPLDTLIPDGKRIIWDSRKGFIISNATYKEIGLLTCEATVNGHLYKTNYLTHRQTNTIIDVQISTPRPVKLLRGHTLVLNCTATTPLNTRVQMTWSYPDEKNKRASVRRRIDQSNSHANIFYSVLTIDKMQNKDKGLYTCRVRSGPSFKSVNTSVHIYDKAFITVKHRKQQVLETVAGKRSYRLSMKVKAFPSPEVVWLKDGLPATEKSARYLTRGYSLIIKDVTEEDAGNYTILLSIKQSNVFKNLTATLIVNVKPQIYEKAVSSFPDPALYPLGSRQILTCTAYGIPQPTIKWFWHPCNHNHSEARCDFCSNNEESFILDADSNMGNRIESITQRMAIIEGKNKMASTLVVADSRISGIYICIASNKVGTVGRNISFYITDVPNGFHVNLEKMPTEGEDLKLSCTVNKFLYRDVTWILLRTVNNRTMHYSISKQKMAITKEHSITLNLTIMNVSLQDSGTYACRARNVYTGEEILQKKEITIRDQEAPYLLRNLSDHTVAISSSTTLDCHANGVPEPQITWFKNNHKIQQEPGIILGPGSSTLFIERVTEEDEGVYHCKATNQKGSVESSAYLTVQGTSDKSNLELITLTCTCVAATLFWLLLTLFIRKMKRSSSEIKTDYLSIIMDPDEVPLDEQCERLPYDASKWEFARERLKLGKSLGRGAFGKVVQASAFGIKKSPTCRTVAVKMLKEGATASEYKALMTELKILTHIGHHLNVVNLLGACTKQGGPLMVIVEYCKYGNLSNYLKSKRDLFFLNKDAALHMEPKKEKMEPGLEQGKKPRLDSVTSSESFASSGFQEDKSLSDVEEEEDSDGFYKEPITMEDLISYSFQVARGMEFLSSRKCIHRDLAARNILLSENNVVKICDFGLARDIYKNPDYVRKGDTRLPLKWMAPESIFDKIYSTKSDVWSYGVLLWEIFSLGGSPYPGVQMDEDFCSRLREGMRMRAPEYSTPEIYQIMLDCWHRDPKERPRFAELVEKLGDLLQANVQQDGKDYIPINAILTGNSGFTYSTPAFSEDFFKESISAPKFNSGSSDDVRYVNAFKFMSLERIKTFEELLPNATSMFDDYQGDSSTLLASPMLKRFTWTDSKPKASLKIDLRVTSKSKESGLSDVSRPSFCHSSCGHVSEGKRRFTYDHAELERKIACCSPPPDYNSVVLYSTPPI
# [17] = target: Vascular endothelial growth factor receptor 1 (Homo sapiens) (UniProt P17948); details: at 10 µM
# [18] = target: Receptor-type tyrosine-protein kinase FLT3 (Homo sapiens) (UniProt P36888); details: at 1 µM
# [19] = target: Receptor-type tyrosine-protein kinase FLT3 (Homo sapiens) (UniProt P36888); details: at 10 µM
# [20] = target: Vascular endothelial growth factor receptor 3 (Homo sapiens) (UniProt P35916); details: at 1 µM
# Sequence of Fibroblast growth factor receptor 1 (Homo sapiens) (P11362 22-822 limits assumed): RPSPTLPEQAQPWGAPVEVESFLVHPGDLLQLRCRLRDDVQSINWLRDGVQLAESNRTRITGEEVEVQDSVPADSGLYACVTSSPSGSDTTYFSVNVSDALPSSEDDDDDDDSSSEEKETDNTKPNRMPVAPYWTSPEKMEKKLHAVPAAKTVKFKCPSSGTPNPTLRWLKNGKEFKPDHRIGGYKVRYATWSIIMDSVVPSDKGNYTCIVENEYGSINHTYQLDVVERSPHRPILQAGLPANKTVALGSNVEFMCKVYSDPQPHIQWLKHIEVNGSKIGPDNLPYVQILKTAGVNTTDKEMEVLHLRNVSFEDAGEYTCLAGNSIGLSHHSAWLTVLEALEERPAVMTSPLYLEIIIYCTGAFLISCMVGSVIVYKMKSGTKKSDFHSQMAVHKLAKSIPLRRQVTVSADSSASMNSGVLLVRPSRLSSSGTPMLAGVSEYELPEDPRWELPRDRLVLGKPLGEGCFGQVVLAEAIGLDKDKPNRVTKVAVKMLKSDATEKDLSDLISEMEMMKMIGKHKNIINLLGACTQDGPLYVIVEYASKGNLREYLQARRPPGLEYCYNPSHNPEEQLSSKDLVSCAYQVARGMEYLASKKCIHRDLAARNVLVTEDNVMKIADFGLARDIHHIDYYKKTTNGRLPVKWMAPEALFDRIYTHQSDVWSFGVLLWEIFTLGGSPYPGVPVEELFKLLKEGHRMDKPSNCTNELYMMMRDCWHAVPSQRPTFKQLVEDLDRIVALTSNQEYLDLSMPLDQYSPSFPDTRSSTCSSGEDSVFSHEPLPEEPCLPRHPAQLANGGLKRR
# Sequence of Focal adhesion kinase 1 (Homo sapiens) (Q05397 2-1052 limits assumed): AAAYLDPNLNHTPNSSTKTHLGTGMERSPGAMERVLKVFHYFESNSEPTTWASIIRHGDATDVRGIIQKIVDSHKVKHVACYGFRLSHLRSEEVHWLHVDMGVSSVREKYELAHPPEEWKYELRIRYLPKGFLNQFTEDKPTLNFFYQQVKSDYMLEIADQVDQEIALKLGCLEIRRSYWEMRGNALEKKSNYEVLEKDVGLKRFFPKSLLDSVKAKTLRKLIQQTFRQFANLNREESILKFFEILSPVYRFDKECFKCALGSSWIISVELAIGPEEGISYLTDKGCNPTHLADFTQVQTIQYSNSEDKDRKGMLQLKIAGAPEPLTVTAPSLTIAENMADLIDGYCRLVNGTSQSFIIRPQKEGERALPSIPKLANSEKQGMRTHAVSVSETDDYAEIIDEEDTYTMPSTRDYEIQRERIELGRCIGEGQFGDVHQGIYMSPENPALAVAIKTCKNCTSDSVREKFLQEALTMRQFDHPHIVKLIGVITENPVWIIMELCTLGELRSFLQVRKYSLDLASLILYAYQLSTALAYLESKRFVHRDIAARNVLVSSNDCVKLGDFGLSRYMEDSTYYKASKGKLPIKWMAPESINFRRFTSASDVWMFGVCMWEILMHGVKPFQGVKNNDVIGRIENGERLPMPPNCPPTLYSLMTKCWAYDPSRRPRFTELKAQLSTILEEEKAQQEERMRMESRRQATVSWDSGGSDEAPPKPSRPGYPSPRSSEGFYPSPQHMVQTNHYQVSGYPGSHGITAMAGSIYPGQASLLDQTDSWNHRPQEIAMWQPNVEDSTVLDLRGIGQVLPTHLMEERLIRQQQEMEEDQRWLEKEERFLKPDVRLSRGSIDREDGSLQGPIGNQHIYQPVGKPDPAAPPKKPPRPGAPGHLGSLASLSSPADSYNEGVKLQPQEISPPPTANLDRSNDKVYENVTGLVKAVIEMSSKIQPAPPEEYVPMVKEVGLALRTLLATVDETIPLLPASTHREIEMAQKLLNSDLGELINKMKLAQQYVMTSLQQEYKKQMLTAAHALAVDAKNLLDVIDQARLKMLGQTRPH
SMILES,residual activity [1] [%],residual activity [2] [%],residual activity [3] [%],residual activity [4] [%],residual activity [5] [%],residual activity [6] [%],residual activity [7] [%],residual activity [8] [%],residual activity [9] [%],residual activity [10] [%],residual activity [11] [%],residual activity [12] [%],residual activity [13] [%],residual activity [14] [%],residual activity [15] [%],residual activity [16] [%],residual activity [17] [%],residual activity [18] [%],residual activity [19] [%],residual activity [20] [%]
Nc1cccc(-c2cc3c(Oc4cccc(O)c4)ncnc3[nH]2)c1,42,2,0,21,2,53,9,72,22,58,10,13,1,0,2,0,0,22,1,-1
O=Nc1c(-c2c(O)[nH]c3ccccc23)[nH]c2ccccc12,2,3,-1,22,2,20,2,100,45,70,53,72,30,8,1,1,0,1,0,-1
CC#CC(=O)Nc1cc2c(Nc3ccc(F)c(Cl)c3)ncnc2cn1,99,97,80,91,113,86,125,116,96,108,94,118,81,105,95,94,101,96,85,98
Cc1nc2cc3nc(-c4cccs4)cnc3cc2n1C,105,102,41,72,30,79,23,119,95,113,105,134,88,109,69,40,3,15,1,24
O=C(O)c1ccc2c3c1cccc3c(=O)n1c3ccccc3nc21,100,94,75,110,78,98,92,112,96,81,5,98,71,97,87,92,81,50,22,74
COc1cc2ncnc(Nc3ccc(O)c(Br)c3)c2cc1OC,64,58,24,94,67,109,67,126,101,105,84,95,65,39,6,29,4,49,2,14
CO[C@H]1C[C@@H]2CC[C@@H](C)[C@@](O)(O2)C(=O)C(=O)N2CCCC[C@H]2C(=O)O[C@H]([C@H](C)C[C@@H]2CC[C@@H](O)[C@H](OC)C2)CC(=O)[C@H](C)/C=C(\C)[C@@H](O)[C@@H](OC)C(=O)[C@H](C)C[C@H](C)/C=C/C=C/C=C/1C,83,111,63,115,114,97,107,138,145,106,95,106,84,98,99,88,96,100,96,99
Cc1nc(-c2ccccc2)c(-c2ccncc2)o1,98,120,83,86,74,121,114,109,99,101,105,108,120,95,92,89,60,69,28,-1
Nc1n[nH]c2nnc(-c3c(-c4ccccc4)nn4ccccc34)cc12,83,110,61,98,83,–,102,101,94,95,66,85,86,86,50,71,23,72,22,76
CC(=O)O/N=C1\C(=C2\C(=O)Nc3cc(Br)ccc32)Nc2ccccc21,59,17,0,73,18,84,22,–,69,94,92,107,97,10,-1,24,1,3,0,2
O=C1Nc2cc(Br)ccc2/C1=C1/Nc2ccccc2/C1=N\O,15,3,3,16,18,59,54,67,35,86,45,79,100,1,2,-1,1,1,1,1
COc1cc2ncnc(Nc3ccc(Oc4ccccc4)cc3)c2cc1OC,71,–,48,65,33,78,54,121,109,110,76,102,90,7,2,18,4,39,11,7
O=c1c2ccccc2[nH]c(=S)n1CCN1CCC(=C(c2ccc(F)cc2)c2ccc(F)cc2)CC1,81,83,49,119,62,123,78,–,81,109,89,117,93,110,91,97,98,81,57,89
COc1cc2ncnc(Nc3ccc(NC(=O)c4ccccc4)cc3)c2cc1OC,75,–,–,–,92,–,–,–,82,111,94,–,90,71,25,101,72,97,92,76
c1ccc2c(-c3ccncc3)c[nH]c2c1,65,–,90,111,87,–,–,112,94,109,97,111,72,–,91,85,63,107,78,91
C[C@@H](N)[C@H]1CC[C@H](C(=O)Nc2ccncc2)CC1,96,95,98,102,82,–,93,100,103,100,–,108,108,103,90,118,108,97,95,100
O=[N+]([O-])c1ccc(-c2nc(-c3ccc(F)cc3)c(-c3ccncc3)[nH]2)cc1,102,102,82,112,99,109,99,122,92,100,–,100,116,103,96,77,46,104,90,78
c1ccc(-c2n[nH]c3c2oc2ccccc23)cc1,76,90,36,–,52,98,59,–,–,–,–,–,–,–,49,13,1,6,0,3
O=C1NC(=O)c2cc(Nc3ccc(F)cc3)c(Nc3ccc(F)cc3)cc21,89,85,135,101,82,114,103,142,93,109,86,112,69,89,44,77,66,107,73,84
NC(=O)c1ccc2[nH]c(-c3ccc(Oc4ccc(Cl)cc4)cc3)nc2c1,65,118,101,108,103,129,132,123,126,95,89,97,87,99,90,82,39,65,27,69
CCN(CC)C(=O)c1ccc(Nc2nc(OCC3CCCCC3)c3nc[nH]c3n2)cc1,12,40,2,56,9,49,4,–,–,53,6,61,9,55,7,33,2,5,1,0
Cc1cccc(-c2[nH]c(C(C)(C)C)nc2-c2ccc3c(c2)OCO3)n1,95,–,–,–,95,–,129,–,–,–,–,–,87,–,88,86,84,–,87,99
N#CCCc1ccc2c(c1)-c1[nH]c3ccc([N+](=O)[O-])cc3c1CC(=O)N2,22,47,17,–,48,–,–,–,–,–,–,16,5,15,6,24,11,19,8,10
CN(C)CCCn1cc(C2=C(c3c[nH]c4ccccc34)C(=O)NC2=O)c2ccccc21,37,50,3,88,33,–,29,121,70,113,81,125,14,–,55,–,–,–,–,–
Nc1ccc2ncnc(NCCc3ccc(Oc4ccccc4)cc3)c2c1,94,92,28,77,48,54,33,107,80,93,84,91,87,84,–,54,26,33,9,15
N#CC(C#N)=C(N)/C(C#N)=C/c1ccc(O)cc1,97,100,75,–,–,99,–,135,–,–,–,–,91,–,96,96,90,100,86,94
O=C1Nc2ccc(Br)cc2/C1=C\c1cc2c([nH]1)CCCC2,58,81,81,63,53,–,–,–,–,119,–,107,78,–,72,17,20,3,1,1
CN(C)c1ccc(/C=C2\C(=O)Nc3ccccc32)cc1,62,61,10,94,38,89,64,122,110,109,82,113,79,90,44,14,2,4,1,3
O=C1Nc2ccccc2/C1=C1/Nc2ccccc2/C1=N\OCCC(O)CO (stereo not drawn),1,2,-1,20,2,22,23,–,–,37,35,71,48,3,3,1,0,0,0,-1
N#Cc1cnc2cnc(NCc3cccnc3)cc2c1Nc1ccc(F)c(Cl)c1,–,21,12,48,30,38,18,–,92,83,95,19,12,11,4,14,7,2,0,8
